Experimental data reported in the supplement of paper PMC12067093, “Discovery and optimisation of a covalent ligand for TRIM25 and its application to targeted protein ubiquitination” (Chemical Science, 2025).
Targets with the largest changes are over-represented here; the source holds about 21,000 in all.

Compound: Cc1cc(ccc1-c1ccccc1)C(=O)N1CCCN(CC1)C(=O)CCl [compound 10]
Test: probe-labelled cysteine peptide fold change vs DMSO (competition) (log2 fold change); higher = less target engagement (more negative = stronger competition)
Conditions: THP-1, incubation time: 4 h
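Further: competitive profiling in live THP-1 cells: cysteine peptides tagged with an iodoacetamide desthiobiotin (IA-DTB) probe, intensity after compound treatment relative to DMSO-treated cells.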

Chain of UniProt P23528 (P23528 whole entry, looked up): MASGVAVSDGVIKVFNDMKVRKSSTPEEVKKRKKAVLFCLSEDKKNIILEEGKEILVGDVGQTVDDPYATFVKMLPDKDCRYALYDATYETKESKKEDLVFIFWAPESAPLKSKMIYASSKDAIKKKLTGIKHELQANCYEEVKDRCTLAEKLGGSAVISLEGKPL
Chain of UniProt Q9BSF8 (Q9BSF8 whole entry, looked up): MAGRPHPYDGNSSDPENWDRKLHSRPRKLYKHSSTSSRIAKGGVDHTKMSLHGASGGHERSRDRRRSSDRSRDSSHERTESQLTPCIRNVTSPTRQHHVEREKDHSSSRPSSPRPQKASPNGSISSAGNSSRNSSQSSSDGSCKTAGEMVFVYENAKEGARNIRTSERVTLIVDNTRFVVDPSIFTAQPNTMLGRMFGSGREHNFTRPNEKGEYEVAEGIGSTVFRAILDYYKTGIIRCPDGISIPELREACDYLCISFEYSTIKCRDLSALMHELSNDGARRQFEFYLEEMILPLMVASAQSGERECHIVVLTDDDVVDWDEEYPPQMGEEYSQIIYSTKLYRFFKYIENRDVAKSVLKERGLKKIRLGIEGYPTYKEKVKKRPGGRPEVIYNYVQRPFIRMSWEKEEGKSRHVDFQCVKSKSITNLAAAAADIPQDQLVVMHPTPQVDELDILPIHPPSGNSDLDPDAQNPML
Chain of UniProt O00257 (O00257 whole entry): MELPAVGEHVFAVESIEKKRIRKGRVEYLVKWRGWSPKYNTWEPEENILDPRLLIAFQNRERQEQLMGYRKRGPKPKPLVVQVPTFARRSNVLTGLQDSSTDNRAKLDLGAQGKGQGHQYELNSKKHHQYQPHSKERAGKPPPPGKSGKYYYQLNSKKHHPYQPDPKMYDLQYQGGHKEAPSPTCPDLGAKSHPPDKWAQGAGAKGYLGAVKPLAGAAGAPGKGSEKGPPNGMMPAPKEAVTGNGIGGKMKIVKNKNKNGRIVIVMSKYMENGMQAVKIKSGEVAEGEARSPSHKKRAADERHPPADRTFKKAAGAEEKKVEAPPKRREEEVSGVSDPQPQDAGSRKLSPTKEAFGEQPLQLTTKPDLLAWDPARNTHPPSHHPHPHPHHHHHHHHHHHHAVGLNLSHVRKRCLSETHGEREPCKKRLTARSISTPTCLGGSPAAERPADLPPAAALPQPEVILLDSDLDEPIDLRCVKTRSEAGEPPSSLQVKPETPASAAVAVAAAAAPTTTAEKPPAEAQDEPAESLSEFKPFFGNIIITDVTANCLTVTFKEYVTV
Chain of UniProt P60953 (P60953 whole entry, looked up): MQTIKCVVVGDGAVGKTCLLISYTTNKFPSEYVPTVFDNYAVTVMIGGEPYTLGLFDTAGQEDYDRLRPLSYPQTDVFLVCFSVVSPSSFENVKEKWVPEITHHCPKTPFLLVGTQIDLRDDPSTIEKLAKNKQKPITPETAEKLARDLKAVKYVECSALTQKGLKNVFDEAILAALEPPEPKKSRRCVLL
Chain of UniProt Q92879 (Q92879 whole entry, looked up): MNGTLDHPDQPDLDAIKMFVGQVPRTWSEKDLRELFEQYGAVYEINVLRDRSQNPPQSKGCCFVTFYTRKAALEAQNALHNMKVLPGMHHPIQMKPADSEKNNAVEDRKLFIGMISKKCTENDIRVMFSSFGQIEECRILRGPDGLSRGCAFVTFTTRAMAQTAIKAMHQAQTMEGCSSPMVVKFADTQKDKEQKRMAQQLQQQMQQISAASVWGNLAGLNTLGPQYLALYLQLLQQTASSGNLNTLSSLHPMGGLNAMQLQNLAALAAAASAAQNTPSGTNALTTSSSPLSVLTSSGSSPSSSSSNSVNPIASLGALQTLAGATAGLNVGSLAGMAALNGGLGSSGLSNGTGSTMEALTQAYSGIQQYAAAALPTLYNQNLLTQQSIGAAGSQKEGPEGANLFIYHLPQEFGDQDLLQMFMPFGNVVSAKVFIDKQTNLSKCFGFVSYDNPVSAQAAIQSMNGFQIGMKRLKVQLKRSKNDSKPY
Chain of UniProt O95696 (O95696 whole entry, looked up): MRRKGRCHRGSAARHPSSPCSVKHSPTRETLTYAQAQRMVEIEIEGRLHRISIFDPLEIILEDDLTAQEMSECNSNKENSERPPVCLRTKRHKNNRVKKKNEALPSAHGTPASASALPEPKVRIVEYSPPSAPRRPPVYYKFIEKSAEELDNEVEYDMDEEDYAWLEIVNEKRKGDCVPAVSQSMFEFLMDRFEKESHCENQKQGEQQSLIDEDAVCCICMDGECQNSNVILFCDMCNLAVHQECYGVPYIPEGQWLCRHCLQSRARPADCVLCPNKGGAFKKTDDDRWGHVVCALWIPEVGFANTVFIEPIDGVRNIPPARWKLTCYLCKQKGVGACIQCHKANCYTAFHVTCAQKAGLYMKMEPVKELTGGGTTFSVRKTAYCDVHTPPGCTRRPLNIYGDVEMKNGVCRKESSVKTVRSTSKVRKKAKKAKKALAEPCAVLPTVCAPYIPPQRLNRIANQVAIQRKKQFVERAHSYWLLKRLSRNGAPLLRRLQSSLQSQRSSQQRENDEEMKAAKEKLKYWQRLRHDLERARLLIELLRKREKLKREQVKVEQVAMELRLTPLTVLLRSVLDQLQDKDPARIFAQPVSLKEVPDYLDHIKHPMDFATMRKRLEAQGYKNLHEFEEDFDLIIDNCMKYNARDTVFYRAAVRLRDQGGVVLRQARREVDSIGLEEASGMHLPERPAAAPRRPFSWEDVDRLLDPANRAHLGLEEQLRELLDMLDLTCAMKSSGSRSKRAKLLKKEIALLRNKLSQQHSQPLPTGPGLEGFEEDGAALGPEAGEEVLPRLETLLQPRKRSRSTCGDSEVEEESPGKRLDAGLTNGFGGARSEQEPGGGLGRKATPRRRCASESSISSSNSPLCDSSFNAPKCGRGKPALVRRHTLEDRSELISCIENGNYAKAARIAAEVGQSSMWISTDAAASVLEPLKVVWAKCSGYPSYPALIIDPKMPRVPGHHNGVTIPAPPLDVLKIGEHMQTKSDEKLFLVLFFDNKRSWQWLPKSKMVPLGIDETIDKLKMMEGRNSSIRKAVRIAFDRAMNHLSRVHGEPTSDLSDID
Chain of UniProt Q00535 (Q00535 whole entry, looked up): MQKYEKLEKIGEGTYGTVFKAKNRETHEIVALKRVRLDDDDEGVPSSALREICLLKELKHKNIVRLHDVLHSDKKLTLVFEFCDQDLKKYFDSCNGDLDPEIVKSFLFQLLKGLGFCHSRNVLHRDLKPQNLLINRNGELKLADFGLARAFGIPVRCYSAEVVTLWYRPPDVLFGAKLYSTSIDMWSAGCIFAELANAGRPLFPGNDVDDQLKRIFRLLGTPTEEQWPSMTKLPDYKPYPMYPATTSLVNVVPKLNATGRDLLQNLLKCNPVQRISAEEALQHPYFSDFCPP
Chain of UniProt P21953 (P21953 whole entry, looked up): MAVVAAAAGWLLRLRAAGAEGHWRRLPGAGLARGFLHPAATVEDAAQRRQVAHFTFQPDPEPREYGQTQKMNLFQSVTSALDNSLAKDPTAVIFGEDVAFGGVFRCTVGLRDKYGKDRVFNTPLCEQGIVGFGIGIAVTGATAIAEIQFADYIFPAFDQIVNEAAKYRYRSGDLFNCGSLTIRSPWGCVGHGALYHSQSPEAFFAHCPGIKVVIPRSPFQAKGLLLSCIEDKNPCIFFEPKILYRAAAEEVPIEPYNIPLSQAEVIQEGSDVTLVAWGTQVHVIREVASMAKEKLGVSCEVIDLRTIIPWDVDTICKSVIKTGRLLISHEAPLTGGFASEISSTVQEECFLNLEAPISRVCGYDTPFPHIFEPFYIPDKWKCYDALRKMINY
Chain of UniProt Q86X55 (Q86X55 whole entry, looked up): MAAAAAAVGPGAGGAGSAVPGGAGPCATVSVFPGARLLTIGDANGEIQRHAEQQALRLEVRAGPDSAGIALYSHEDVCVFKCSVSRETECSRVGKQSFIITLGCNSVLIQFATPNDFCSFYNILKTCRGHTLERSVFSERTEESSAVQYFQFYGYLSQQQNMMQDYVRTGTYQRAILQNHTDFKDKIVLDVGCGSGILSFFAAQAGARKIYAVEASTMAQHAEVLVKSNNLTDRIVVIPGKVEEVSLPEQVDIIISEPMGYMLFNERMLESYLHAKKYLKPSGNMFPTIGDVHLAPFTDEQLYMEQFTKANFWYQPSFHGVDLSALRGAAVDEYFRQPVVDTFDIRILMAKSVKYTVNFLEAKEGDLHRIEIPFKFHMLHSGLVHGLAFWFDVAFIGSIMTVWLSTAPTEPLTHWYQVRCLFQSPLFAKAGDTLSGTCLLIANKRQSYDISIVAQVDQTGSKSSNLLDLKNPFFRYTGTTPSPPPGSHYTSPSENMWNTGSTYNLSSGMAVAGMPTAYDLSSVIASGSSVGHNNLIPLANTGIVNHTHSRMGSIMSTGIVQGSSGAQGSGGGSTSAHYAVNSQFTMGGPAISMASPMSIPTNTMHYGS
Chain of UniProt P42575 (P42575 whole entry, looked up): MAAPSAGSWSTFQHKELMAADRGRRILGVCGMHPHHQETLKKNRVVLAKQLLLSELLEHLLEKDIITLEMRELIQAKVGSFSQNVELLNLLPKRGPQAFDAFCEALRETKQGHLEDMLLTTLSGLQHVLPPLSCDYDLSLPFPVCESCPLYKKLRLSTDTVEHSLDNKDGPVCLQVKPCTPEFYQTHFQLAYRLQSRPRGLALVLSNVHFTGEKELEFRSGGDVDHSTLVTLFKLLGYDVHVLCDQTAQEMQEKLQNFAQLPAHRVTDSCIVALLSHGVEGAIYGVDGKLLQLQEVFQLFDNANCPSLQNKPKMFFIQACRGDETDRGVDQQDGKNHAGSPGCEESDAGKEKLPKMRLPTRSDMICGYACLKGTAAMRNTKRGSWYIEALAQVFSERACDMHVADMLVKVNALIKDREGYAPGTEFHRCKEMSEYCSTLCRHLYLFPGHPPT
Chain of UniProt P83916 (P83916 whole entry, looked up): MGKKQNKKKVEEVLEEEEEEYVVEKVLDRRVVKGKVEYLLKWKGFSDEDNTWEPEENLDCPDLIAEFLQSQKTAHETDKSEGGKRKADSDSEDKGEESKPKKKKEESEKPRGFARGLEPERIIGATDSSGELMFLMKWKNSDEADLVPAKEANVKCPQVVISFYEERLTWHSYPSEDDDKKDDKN

With “BRIX1_Q8TDN6_52_RHATAEEVEEEERDRIPGPVCK (UniProt Q8TDN6)” the “probe-labelled cysteine peptide fold change” value (10 µM) was -0.278 and the “probe-labelled cysteine peptide fold change” value (50 µM) was -0.296.
“BTBD10_Q9BSF8_86_TESQLTPCIR (UniProt Q9BSF8)” was tested, and the “probe-labelled cysteine peptide fold change” value (10 µM) was -0.608 and the “probe-labelled cysteine peptide fold change” value (50 µM) was -1.07.
In the case of “CARM1_Q86X55_438_AGDTLSGTCLLIANK (UniProt Q86X55)”, the “probe-labelled cysteine peptide fold change” value (10 µM) is reported as 0.0534 and the “probe-labelled cysteine peptide fold change” value (50 µM) is reported as 0.146.
With “BCKDHB_P21953_361_VCGYDTPFPHIFEPFYIPDK (UniProt P21953)” the “probe-labelled cysteine peptide fold change” value (10 µM) was -0.0395 and the “probe-labelled cysteine peptide fold change” value (50 µM) was 0.155.
“CBX4_O00257_185_EAPSPTCPDLGAK (UniProt O00257)” was tested, and the “probe-labelled cysteine peptide fold change” value (10 µM) was -0.129 and the “probe-labelled cysteine peptide fold change” value (50 µM) was -0.0437.
With “CEP192_Q8TEP8_1562_APVEVAPCADVVTR (UniProt Q8TEP8)” the “probe-labelled cysteine peptide fold change” value (10 µM) was -0.611 and the “probe-labelled cysteine peptide fold change” value (50 µM) was -0.285.
In the case of “CEPT1_Q9Y6K0_11+30_CGDSHPESPVGFGHMSTTGCVLNK (UniProt Q9Y6K0)”, the “probe-labelled cysteine peptide fold change” value (10 µM) is reported as -1.98 and the “probe-labelled cysteine peptide fold change” value (50 µM) is reported as -2.17.
In the case of “BHLHE22_Q8NFJ8_156_GSVAESSGGEQSPDDDSDGRCELVLR (UniProt Q8NFJ8)”, the “probe-labelled cysteine peptide fold change” value (10 µM) is reported as -0.393 and the “probe-labelled cysteine peptide fold change” value (50 µM) is reported as -0.217.
With “CHORDC1_Q9UHD1_86_ELCELK (UniProt Q9UHD1)” the “probe-labelled cysteine peptide fold change” value (10 µM) was -0.0657 and the “probe-labelled cysteine peptide fold change” value (50 µM) was 0.205.
For “BRAP_Q7Z569_47_TTLASAVACLEGK (UniProt Q7Z569)”, the “probe-labelled cysteine peptide fold change” value (10 µM) was -0.252 and the “probe-labelled cysteine peptide fold change” value (50 µM) was -0.245.
With “CELF2_O95319_174_GCAFVTFSTR (UniProt O95319)” the “probe-labelled cysteine peptide fold change” value (10 µM) was 0.0275 and the “probe-labelled cysteine peptide fold change” value (50 µM) was 0.0429.
For “CBR1_P16152_226_ILLNACCPGWVR (UniProt P16152)”, the “probe-labelled cysteine peptide fold change” value (10 µM) was -0.103 and the “probe-labelled cysteine peptide fold change” value (50 µM) was -0.297.
With “CDC42_P60953_105_EKWVPEITHHCPK (UniProt P60953)” the “probe-labelled cysteine peptide fold change” value (10 µM) was -0.508 and the “probe-labelled cysteine peptide fold change” value (50 µM) was -0.929.
For “CENPF_P49454_339_CRDELVR (UniProt P49454)”, the “probe-labelled cysteine peptide fold change” value (10 µM) was 0.481 and the “probe-labelled cysteine peptide fold change” value (50 µM) was 0.506.
For “CFL1_P23528_39_AVLFCLSEDK (UniProt P23528)”, the “probe-labelled cysteine peptide fold change” value (10 µM) was 0.0825 and the “probe-labelled cysteine peptide fold change” value (50 µM) was 0.0485.
With “CELF1_Q92879_119_CTENDIR (UniProt Q92879)” the “probe-labelled cysteine peptide fold change” value (10 µM) was 0.0497 and the “probe-labelled cysteine peptide fold change” value (50 µM) was 0.276.
“CARD9_Q9H257_402_ADELQLQVFQCEAQLLAVEGR (UniProt Q9H257)” was tested, and the “probe-labelled cysteine peptide fold change” value (10 µM) was 0.18 and the “probe-labelled cysteine peptide fold change” value (50 µM) was 0.639.
With “BOP1_Q14137_108_TTEEQVQASTPCPR (UniProt Q14137)” the “probe-labelled cysteine peptide fold change” value (10 µM) was -0.185 and the “probe-labelled cysteine peptide fold change” value (50 µM) was -0.638.
For “CEP170_Q5SW79_30_EMIFVGRDDCELMLQSR (UniProt Q5SW79)”, the “probe-labelled cysteine peptide fold change” value (10 µM) was -0.075 and the “probe-labelled cysteine peptide fold change” value (50 µM) was 0.0343.
For “CBX1_P83916_156_CPQVVISFYEER (UniProt P83916)”, the “probe-labelled cysteine peptide fold change” value (10 µM) was 0.121 and the “probe-labelled cysteine peptide fold change” value (50 µM) was -0.00934.
With “C17orf75_Q9HAS0_265_FLSVASLQGLIHEGTMTSLCMAMTEEQHK (UniProt Q9HAS0)” the “probe-labelled cysteine peptide fold change” value (10 µM) was 0.0249 and the “probe-labelled cysteine peptide fold change” value (50 µM) was -0.756.
In the case of “BIRC6_Q9NR09_3773_TAIENATVAFFLQCISCHPNNQK (UniProt Q9NR09)”, the “probe-labelled cysteine peptide fold change” value (10 µM) is reported as 0.213 and the “probe-labelled cysteine peptide fold change” value (50 µM) is reported as 0.136.
For “CBX8_Q9HC52_142_NMGLSPPASSTSTSSTCR (UniProt Q9HC52)”, the “probe-labelled cysteine peptide fold change” value (10 µM) was -0.187 and the “probe-labelled cysteine peptide fold change” value (50 µM) was -0.373.
For “CASP10_Q92851_169_IDEDNLTCLEDLCK (UniProt Q92851)”, the “probe-labelled cysteine peptide fold change” value (10 µM) was -0.0609 and the “probe-labelled cysteine peptide fold change” value (50 µM) was 0.0728.
In the case of “CEPT1_Q9Y6K0_30_CGDSHPESPVGFGHMSTTGCVLNK (UniProt Q9Y6K0)”, the “probe-labelled cysteine peptide fold change” value (10 µM) is reported as -2.38 and the “probe-labelled cysteine peptide fold change” value (50 µM) is reported as -2.51.
With “CCAR2_Q8N163_515_RNAETPEATTQQETDTDLPEAPPPPLEPAVIARPGCVNLSLHGIVEDR (UniProt Q8N163)” the “probe-labelled cysteine peptide fold change” value (10 µM) was 0.107 and the “probe-labelled cysteine peptide fold change” value (50 µM) was -0.245.
For “CHPF_Q8IZ52_243_YCHGGFGVLLSR (UniProt Q8IZ52)”, the “probe-labelled cysteine peptide fold change” value (10 µM) was -0.176 and the “probe-labelled cysteine peptide fold change” value (50 µM) was 0.255.
“CAD_P27708_2161_FGSTQEYEACFGQFILTPHIMTR (UniProt P27708)” was tested, and the “probe-labelled cysteine peptide fold change” value (10 µM) was 0.0378 and the “probe-labelled cysteine peptide fold change” value (50 µM) was 0.111.
For “CHORDC1_Q9UHD1_59_RTTDFSDFLSIVGCTK (UniProt Q9UHD1)”, the “probe-labelled cysteine peptide fold change” value (10 µM) was -0.167 and the “probe-labelled cysteine peptide fold change” value (50 µM) was -0.292.
In the case of “BRD1_O95696_294_TDDDRWGHVVCALWIPEVGFANTVFIEPIDGVR (UniProt O95696)”, the “probe-labelled cysteine peptide fold change” value (10 µM) is reported as -0.0156 and the “probe-labelled cysteine peptide fold change” value (50 µM) is reported as 0.0676.
In the case of “CDK5_Q00535_117_GLGFCHSR (UniProt Q00535)”, the “probe-labelled cysteine peptide fold change” value (10 µM) is reported as 0.00449 and the “probe-labelled cysteine peptide fold change” value (50 µM) is reported as 0.158.
For “CBR1_P16152_122_DVCTELLPLIK (UniProt P16152)”, the “probe-labelled cysteine peptide fold change” value (10 µM) was 0.109 and the “probe-labelled cysteine peptide fold change” value (50 µM) was 0.509.
“CAND1_Q86VP6_802_CVAALTR (UniProt Q86VP6)” was tested, and the “probe-labelled cysteine peptide fold change” value (10 µM) was 0.211 and the “probe-labelled cysteine peptide fold change” value (50 µM) was -0.156.
“AVEN_Q9NQS1_169_EWDSEASCPK (UniProt Q9NQS1)” was tested, and the “probe-labelled cysteine peptide fold change” value (10 µM) was -0.857 and the “probe-labelled cysteine peptide fold change” value (50 µM) was -2.39.
“CASP2_P42575_30_ILGVCGMHPHHQETLKK (UniProt P42575)” was tested, and the “probe-labelled cysteine peptide fold change” value (10 µM) was -0.432 and the “probe-labelled cysteine peptide fold change” value (50 µM) was -1.14.
“CAMK2B_Q13554_116_EYYSEADASHCIQQILEAVLHCHQMGVVHR (UniProt Q13554)” was tested, and the “probe-labelled cysteine peptide fold change” value (10 µM) was -0.0191 and the “probe-labelled cysteine peptide fold change” value (50 µM) was 0.141.
For “CDC45_O75419_267_HNHRNEDEENTLSVDCTR (UniProt O75419)”, the “probe-labelled cysteine peptide fold change” value (10 µM) was 0.0632 and the “probe-labelled cysteine peptide fold change” value (50 µM) was -0.279.
